TDP-43 tox inh = TDP-43 toxicity inhibition in yeast; Potency, µM (titrated, usually from 46.1 µM), usual class: activators; 45,000 tested, 0.45% active; AID 1347073; yeast TDP-43 toxicity rescue, BacTiter-Glo growth, 24 h; active means well fitted activation curve with a large enough effect; further: 0% is about no effect; nearly all actives have a fitted effect of over 55% in size
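TDP-43-expressing yeast, pregrown in raffinose, seeded at OD600 0.02 in galactose medium with compound for 24 hr at 30 deg C. Growth read by BacTiter-Glo luminescence, so rescue of toxicity appears as activation.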
An asterisk follows results filed as active; i = inactive. The sample as a whole holds a higher share of hits than the screen did. Potency means the concentration at half of the fitted maximal effect.

SMILES	TDP-43 tox inh
COC(=O)Oc1ccc(/C=C/C(=O)OC(C)C)cc1OC(=O)OC	14µM*
COC(=O)c1cc(C(=O)Nc2ccc(Cl)cn2)cc([N+](=O)[O-])c1	i
CCCC1=NN(C(=O)C(=O)Nc2ccc(Br)cc2)C(O)(C(F)(F)F)C1 (centres undefined)	i
COc1cc(C(=O)NNC(=O)c2nn(C)c(=O)c3ccccc23)cc(OC)c1OC	i
CN1CCN(S(=O)(=O)c2ccc(Sc3nnnn3-c3ccccc3)c([N+](=O)[O-])c2)CC1	i
C/C(=N\Nc1ccc(Cl)c(C(=O)O)c1)c1cccc2ccccc12	i
COc1ccc(S(N)(=O)=O)cc1C(=O)NNC(=O)C1COc2ccccc2O1 (centres undefined)	i
Cc1cccc(OCC(=O)Nc2ccc(NC(=O)c3ccco3)cc2)c1	i
O=C(CN1CCc2ccccc21)NCc1ccccc1Cl	13µM*
O=C(COC(=O)C1C2CC3OC(=O)C1C3C2)Nc1ccccc1 (centres undefined)	i
CC(OC(=O)c1cnc2ccccc2n1)c1ccccc1Cl (centres undefined)	i
O=C(CCCSc1nc2ccccc2s1)NCc1ccc2c(c1)OCO2	13µM*
Cc1ccc(-n2nnnc2SCC(=O)NNC(=O)c2ccc([N+](=O)[O-])cc2)cc1	i
O=C(NCc1ccco1)c1ccc2sc([C@H]3C[C@H](O)[C@@H](CO)O3)nc2c1	i
O=C(Cc1ccccc1F)NCC(=O)Nc1ccccc1Br	i
COc1ccc(C2CC(c3cccs3)=NN2C(=O)c2ccc(Br)o2)cc1 (centres undefined)	i
COCCNC(=O)C1(C)CCN(C(=O)C2(c3ccc(Cl)cc3)CCCC2)C1 (centres undefined)	i
CCc1ccc2c(c1)NC(=O)C2(C)Cc1ccc(Cl)cc1 (centres undefined)	i
Cc1cc(C)c(S(=O)(=O)N2CCN(C(=O)c3cc4ccccc4o3)CC2)c(C)c1	i
O=C(Cn1nnc(-c2ccccc2Cl)n1)Nc1ccc(Br)cc1	i
CN(C)c1nc(Oc2ccc(/C=N/O)cc2)nc(N(C)C)n1	11µM*
CC1CCCN(C(=O)COc2ccc(-c3ccccc3)cc2)C1 (centres undefined)	11µM*
Cc1ccc(NC(=O)C2CCCN(C(=O)NCc3ccccc3)C2)c(C)c1 (centres undefined)	i
Cc1c(C(=O)Nc2ccc(-c3nc4cc(Cl)ccc4o3)cc2)oc2ccccc12	i
CCOc1ccc(S(=O)(=O)NCC2CCCO2)cc1NC(=O)c1ccccc1F (centres undefined)	i
SMILES	TDP-43 tox inh
CC(C)(C)c1cc2nc(NCCOc3ccccc3)ccn2n1	i
CN(C)c1cccc(C(=O)NNC(=O)CN2C(=O)C3CC=CCC3C2=O)c1 (centres undefined)	i
CC(=O)c1ccc(Sc2nnnn2-c2ccccc2)c([N+](=O)[O-])c1	20µM*
NC(Cc1ccc(C(F)(F)F)cc1)c1csc(NC(=O)NCCc2ccccc2)n1 (centres undefined)	i
CN(c1nc2ccccc2nc1Cl)S(=O)(=O)c1ccccc1	13µM*
COc1cccc(CNC(=O)Cn2nc([N+](=O)[O-])c(Br)c2C)c1	i
COc1ccc(-c2nc(CNS(=O)(=O)c3ccc(F)cc3)cs2)cc1	i
O=C(O)c1ccccc1OCCOc1ccccc1	22µM*
COc1ccc(NC(=O)c2cc3nc(-c4ccc(Cl)c(Cl)c4)cc(C(F)(F)F)n3n2)c(OC)c1	i
COc1ccc(CNc2ncnc3c2[nH]c2cc(OC)c(OC)cc23)cc1	i
CC(=O)Nc1sc(NC(=O)c2ccco2)nc1-c1cccs1	i
CC1CN(C(=O)N2c3ccccc3Sc3ccccc32)CC(C)O1 (centres undefined)	13µM*
CCN(CC)c1cc(C)c2cc(NC(=O)c3ccccc3OC)ccc2n1	i
O=C(NCC1CCCCC1)c1cccc([N+](=O)[O-])c1	i
COc1cccc(/C=N/NC(=O)N/N=C/c2cccc(OC)c2O)c1O	i
c1ccc(-c2cc3nc(NCc4cccs4)ccn3n2)cc1	i
COc1ccccc1-c1csc(C(NC(C)=O)c2ccccc2)n1 (centres undefined)	i
Cc1ccc(C)c(SCC(=O)NC2CCS(=O)(=O)C2)c1 (centres undefined)	i
Nn1c(SCc2cccc(Oc3ccccc3)c2)nnc1C(F)(F)F	13µM*
N/C(=N\OC(=O)c1ccc(Cl)cc1[N+](=O)[O-])c1cccnc1	i
Cc1ccc(OC(C)C(=O)Nc2ccc(Cl)cn2)c([N+](=O)[O-])n1 (centres undefined)	i
O=C(NCc1cccc(Cl)c1)c1ccc(-c2ccc(F)c(F)c2)c2ccoc12	i
CC(O)(c1ccc(F)c(F)c1)c1nc(-c2ccc(Cl)cc2)cs1 (centres undefined)	i
Cn1cc(-c2csc(C(O)c3ccc(F)cc3)n2)cn1 (centres undefined)	i
CC(C)[C@H](NS(=O)(=O)c1ccccc1)C(=O)OCc1cc([N+](=O)[O-])cc2c1OCOC2	i
SMILES	TDP-43 tox inh
CC(C1CC2CCC1C2)n1c(-c2cccs2)n[nH]c1=S (centres undefined)	14µM*
CCOc1ccccc1NC(=O)C1(S(=O)(=O)c2ccc(Cl)cc2)CC1	i
CCc1nc2ccc(C(=O)N(C)Cc3ccco3)cn2c1N(CC)C(=O)NCCc1ccccc1	i
Cc1ccc(OCCC(=O)Nc2ccc(F)c(F)c2)cc1	i
O=C(CN1CCN(Cc2ccc(Cl)cc2)CC1)N1CCc2ccccc21	i
Cc1nc(C(F)(F)F)ccc1C(=O)N1CCC1(C)C(=O)NS(=O)(=O)c1cccc(C#N)c1 (centres undefined)	i
O=C1COc2cc(S(=O)(=O)NCc3ccco3)c(Cl)cc2N1	i
O=C(NC(=S)Nc1ccccc1)c1ccc(-c2ccccc2)cc1	i
Cc1cc(C)cc(C(=O)Nc2nc3ccccc3[nH]2)c1	i
Cc1nc([N+](=O)[O-])c(C(=O)OCc2cccc(Br)c2)n1C	13µM*
CCc1cccc(C)c1NC(=O)CCCSc1nc2ccccc2s1	i
COc1cccc(-c2cnc(C(O)c3ccc(F)c(C)c3)[nH]2)c1 (centres undefined)	i
CCCNS(=O)(=O)c1ccc(CCC(=O)Nc2ccc3c(c2)OCCO3)cc1	i
CNc1cccc(-c2c(OC)cccc2OC)n1	i
CCCn1c(N)c(N(CCOC)C(=O)CSc2cc(C)c3ccccc3n2)c(=O)[nH]c1=O	i
O=C(Nc1ccc(Cl)c(C(F)(F)F)c1)C1Cc2c(-c3ccc4c(c3)OCO4)ccnc2O1 (centres undefined)	i
CC1CN(C(=O)CS(=O)(=O)Cc2ccccc2)CC(C)O1 (centres undefined)	i
CCCNC(=O)C1(C)CCCN(C(=O)/C=C/c2ccccc2)C1 (centres undefined)	i
Cc1cc2c(c(N3CCOCC3)n1)C(=O)OC2	i
Cc1ccc(C(=O)N2CCN(S(=O)(=O)c3cc(Br)ccc3Br)CC2)o1	14µM*
Cc1ccccc1S(=O)Cc1ccc(C(=O)N2CCN(c3cccc(C)c3C)CC2)o1 (centres undefined)	20µM*
O=[N+]([O-])c1cccc(/C=N/n2cnnc2)c1	i

Screens deposited in PubChem by National Center for Advancing Translational Sciences (NCATS).
